Screening results as filed in PubChem BioAssay.
GPT2 inhibitor – GPT2 alanine aminotransferase inhibition; Recombinant GPT2, coupled pyruvate oxidase/HRP Amplex Red fluorescence; Potency, µM (doses to about 57.7 µM), hits mostly inhibitors; hit rate 0.25% among 100,000; AID 1671188; also: nearly all actives have a fitted effect of over 60% in size
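Inhibition is scored from Amplex Red fluorescence generated when pyruvate oxidase and HRP act on pyruvate released by GPT2. Reactions contain 10ng/uL enzyme, 250uM a-KG and 2mM L-alanine and run 30 min at room temperature.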
FLuc inh – Photinus pyralis luciferase inhibition; P08659; purified P. pyralis luciferase, luminescence, biochemical; AID 1347043; Potency, µM (titrated, usually from 115 µM), usual class: inhibitors; hit rate 2.5% among 76,000; also: nearly all actives have a fitted effect of over 65% in size
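Cell-free enzyme assay, 10nM P. pyralis luciferase, luciferin and ATP each at 10uM. Inhibition profiled over a 6-point titration, read as luminescence.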
NPR1 antag – human Npr1 receptor antagonism; HEK293 hNpr1 GloSensor cGMP, ANP-stimulated luminescence; Potency, µM (top dose mostly 46.3 µM), most hits filed as inhibitors; P16066; hit rate 1.6% among 76,000; calls by dose curve; also: nearly all actives have a fitted effect of over 60% in size
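Compound pre-incubated 30 min at room temperature on GloSensor-loaded HEK293 cells stably carrying hNpr1 and the pGS-40F cGMP biosensor. Stimulation uses hNppA at 0.1 nM final; luminescence is taken at baseline and 20 min post-agonist.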
NIH3T3 tox – cytotoxic compounds in NIH 3T3 cells; hit rate 4.3% among 94,000; AID 1345082; NIH 3T3 viability, CellTiter-Glo ATP luminescence, 48-72 h; Potency, µM (highest dose often 96.7 µM), hits mostly inhibitors; also: nearly all actives have a fitted effect of over 55% in size
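Mouse fibroblast NIH 3T3 cells, 400 per well, received compound via pintool and were incubated for 48 or 72 hr prior to CellTiter-Glo ATP luminescence measurement.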
HEK293 tox – HEK 293 cell cytotoxicity | HEK 293 viability, ATP luminescence (CellTiter-Glo), 48-72 h | Potency, µM (doses to about 115 µM), hits mostly inhibitors | hit rate 6.6% among 94,000 | AID 1345083; also: nearly all actives have a fitted effect of over 60% in size
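HEK 293 cells at 250 cells/well were exposed to compounds by pintool transfer for 48 or 72 hr at 37 degree Celsius, 5% CO2. Viability was read as ATP-coupled luminescence with CellTiter-Glo after 10 min at room temperature.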
Each line names hits and unclear results; the compound was inactive in the other large screens. Compounds with a hit are over-represented: about 10% of the library has one in this group of screens. Unless noted, calls follow the shape of the dose curve; as a rule, active = well fitted curve in the direction sought with a large enough effect; inconclusive = small, poorly fitted or top-dose-only effect, or another doubt; inactive = no such curve, though single readings can be large; an effect the other way counts as inactive or inconclusive.

Cc1c(F)cccc1NC(=O)N1CCCC(c2noc(COc3ccccc3)n2)C1 (centres undefined)	FLuc inh 11µM, NIH3T3 tox inconclusive, HEK293 tox inconclusive
CC1=C[C@@H](CNC(=O)C2CCCCC2)[C@H](C(C)C)C[C@H]1Cc1nc2ccccc2n1C	GPT2 inhibitor inconclusive, NPR1 antag inconclusive, NIH3T3 tox 32µM, HEK293 tox 32µM
COc1ccc(-c2cccc(C(=O)N3CCC(NC(=O)c4ccc(Cl)nc4)CC3)c2)nn1	HEK293 tox inconclusive (no result: GPT2 inhibitor, FLuc inh, NPR1 antag)
COCCNC(=O)c1ccc(CC2CCN(C(=O)CCc3c(C)nn(C)c3C)CC2)cc1	NIH3T3 tox inconclusive, HEK293 tox inconclusive
O[C@H]1CC[C@@H](Cc2cc(-c3ccc(F)cc3)on2)O[C@@H]1CNCc1ccncc1	none
CS(=O)(=O)N1CCCN(CC2CCCCC2)CCNC(=O)CC1c1ccccc1 (centres undefined)	none
COc1ccc(-c2ccc3ncc(Nc4cccnc4OC)n3n2)cc1OC	GPT2 inhibitor inconclusive, HEK293 tox 14µM
CCOC(=O)C1(Cc2ccc(F)cc2F)CCCN(S(=O)(=O)c2c(C)noc2C)C1 (centres undefined)	NIH3T3 tox inconclusive, HEK293 tox 40µM
Cc1cc(C)cc(C(=O)N2CCC(Cc3nc(-c4ccccc4)no3)CC2)c1	NPR1 antag inconclusive, NIH3T3 tox inconclusive, HEK293 tox inconclusive
COCCNC(=O)c1cn2cc(-c3cccc(OC)c3)sc2n1	NIH3T3 tox inconclusive, HEK293 tox inconclusive (no result: FLuc inh, NPR1 antag)
CC1=C[C@@H](CNC(=O)CCC(=O)O)[C@H](C(C)C)C[C@H]1CC(=O)N1CCN(c2ccccn2)CC1	GPT2 inhibitor inconclusive
O=C(Nc1cccn2nc(C3CCC3)nc12)c1ccc(F)cc1F	none
O=C1c2c(nc(COc3cccc(C(F)(F)F)c3)n2Cc2ccccc2)NCCN1CC1CC1	NIH3T3 tox 35µM, HEK293 tox 50µM
